# From PubChem BioAssay AID1850 (Southern Research Specialized Biocontainment Screening …, 2009)
# Hit rate of the full screen: of about 310,000 compounds, about 1,000 (0.32%) were called active. The list is a sample of the results. Measured potencies and affinities stand elsewhere. A number with no mark means an inactive call. The rule behind the calls is not given here.
# Test: PhoP regulon inhibitors, Salmonella typhi PhoP promoter GFP reporter, confirmatory (AID 1850);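 note: 0% = induced wells with vehicle and 100% = uninduced wells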
# Conditions: fluorescence, 4 h, at 50 µM, active compounds read high
row,Compound,inhibition
1,CCOC(=O)CCNC(=O)Nc1ccc2nc(C)n(Cc3ccccc3Cl)c(=O)c2c1,12%
2,CC(=O)N(Cc1cc2cc(C)c(C)cc2n2nnnc12)CC1COCCO1 (stereo unspecified),-4%
3,CC(C)N(Cc1nc(-c2ccccc2)no1)C(=O)c1ccc2c(c1)OCO2,1.2%
4,COc1ccc(CCC(=O)NCCOc2ccc(Cl)cc2)cc1,-4.36%
5,CN1CCc2nc(SCC(=O)Nc3ccc(OC(F)(F)F)cc3)c(C#N)c(-c3cccs3)c2C1,-3.5%
6,COc1ccc(NC(=O)CSc2nc3c(c(-c4cccs4)c2C#N)CN(C)CC3)cc1OC,0.71%
7,COc1ccccc1Nc1ccc([N+](=O)[O-])cc1N,2.25%
8,CC1CC(C)CN(S(=O)(=O)c2ccc3c(c2)CC(C)N3C(=O)C2CC2)C1 (stereo unspecified),-20.4%
9,CCc1ccc(-c2cc(C)no2)cc1S(=O)(=O)N1CCN(c2ccc(OC)cc2)CC1,-6.02%
10,O=[N+]([O-])c1ccc(N2CCCC2)c2ncccc12,-3.29%
11,O=[N+]([O-])c1cccc2c(N3CCOCC3)ccnc12,-0.36%
12,Cc1cc(C)cc(OCC(=O)Nc2cccc(-c3nnc(-c4ccco4)o3)c2)c1,3.78%
13,CCCCNC(=O)O[C@@H]1C[C@H]2CCC(=O)N3CC[C@@H](C1)[C@@H]23,4.97%
14,CCC(C)c1ccc(NC(=O)c2[nH]c(C)c(C(C)=O)c2C)cc1 (stereo unspecified),-9.52%
15,COc1ccc(C=Nc2ccc3[nH]ncc3c2)c(O)c1,0.93%
16,Cc1ccc(O)c(C=Nc2ccc3[nH]ncc3c2)c1,-7.82%
17,CC1=C(C#N)C(c2cccnc2)C2=C(N1)c1ccccc1C2=O (stereo unspecified),1.42%
18,Cc1ccc(Nc2ccc(NCc3ccccc3)nn2)cc1C,-4.54%
19,Cc1cccc(Nc2ccc(NCc3ccccc3)nn2)c1,5.48%
20,O=C(O)/C=C/C(=O)N1CCN(c2ccc(F)cc2)CC1,2.57%
21,Cc1c(Cc2ccccc2)c(=O)oc2cc(OCC(=O)N[C@@H](Cc3ccccc3)C(=O)O)ccc12,1.41%
22,C#CCOCCOCCOCCNc1nc(N2CCOCC2)nc(N2CCN(C(=O)[C@H](Cc3cc4ccccc4[nH]3)n3cc([C@@H](N)CC(C)C)nn3)CC2)n1,7.58%
23,C#CCOCCOCCOCCNc1nc(N2CCN(C(=O)C(Cc3cc4ccccc4[nH]3)n3cc(C(N)C(C)CC)nn3)CC2)nc(N2CCN(C(=O)C(Cc3cc4ccccc4[nH]3)n3cc(C(N)C(C)CC)nn3)CC2)n1 (stereo unspecified),37.5%

row,Compound,inhibition
1,C#CCOCCOCCOCCNc1nc(N2CCN(C(=O)[C@H](Cc3cc4ccccc4[nH]3)n3cc(C(N)CC(C)C)nn3)CC2)nc(N2CCN(C(=O)[C@H](CCC(=O)O)n3cc(C(N)[C@H](C)CC)nn3)CC2)n1 (stereo partly specified),-6.17%
2,C#CCOCCOCCOCCNc1nc(N2CCN(C(=O)[C@H](CCC(=O)O)n3cc(C(N)CC(C)C)nn3)CC2)nc(N2CCN(C(=O)[C@H](Cc3cc4ccccc4[nH]3)n3cc(C(N)CC(C)C)nn3)CC2)n1 (stereo partly specified),-7.76%
3,CN(C)C(=S)Nc1ccc(Cc2ccncc2)cc1,-0.62%
4,CCN(Cc1ccccc1)C(=O)c1cccc(S(=O)(=O)N2CCN(c3ccccc3)CC2)c1,1.18%
5,COCCCN1CN(S(=O)(=O)c2ccc(C)cc2C)c2nc3ccccc3nc21,6.06%
6,COCCCNC(=O)c1ccccc1N(Cc1ccccc1)S(=O)(=O)c1ccccc1,-7.24%
7,N=c1c2c(n(Cc3ccc(Br)cc3)c3c1CCC3)CCCC2,-4.26%
8,Clc1cccc(CN2CCCCCC2)c1,-6.25%
9,CCn1c2c(c(=N)c3c1CCC3)CCCC2,8.7%
10,N=c1ccn(Cc2ccc(Cl)cc2Cl)cc1,22.8%
11,N=c1c2c(n(Cc3ccc(F)cc3)c3c1CCC3)CCC2,-1.84%
12,N=c1c2c(n(Cc3ccccc3)c3c1CCC3)CCC2,-2.77%
13,N=c1c2c(n(Cc3ccc(F)cc3)c3c1CCC3)CCCC2,5.47%
14,N=c1c2c(n(Cc3ccc([N+](=O)[O-])cc3)c3c1CCC3)CCCC2,-1.87%
15,COc1ccc(N2CCN(S(=O)(=O)CCNC(=O)/C=C/c3ccc4c(c3)OCO4)CC2)cc1,-1.81%
16,CC(C)NC(=O)C(=O)NCc1ccccn1,15.4%
17,CN(CCn1ccnc1)Cc1cn(Cc2ccccc2)nc1-c1ccc2c(c1)OCO2,8.95%
18,CCCn1c(=O)c(C(=O)NCCc2ccc(OC)c(OC)c2)c(O)c2ccccc21,3.2%
19,CCn1c(/N=C/c2ccccc2O)nc2ccccc21,-0.93%
20,CCN1CCSc2ccc(C(=O)NCc3ccc(OC(C)C)cc3)cc21,-2.46%
21,COc1ccc(NC(=O)CNCCC2=CCCCC2)cc1,-8.03%
22,O=C(CNCCC1=CCCCC1)Nc1ccccc1N1CCCCCC1,5.47%
23,Cc1ccc2ccc3cccnc3c2n1,2.32%

row,Compound,inhibition
1,O=S1(=O)NC(=NCCc2ccccn2)c2ccccc21,-5.57%
2,Clc1ccc2ccc3cccnc3c2n1,2.67%
3,Cc1ccc2c(c1)-c1ccccc1S(=O)(=O)N2,-6.75%
4,CCC(C)c1ccccc1N1CC(C(=O)Nc2cc(S(=O)(=O)N3CCOCC3)ccc2OC)CC1=O (stereo unspecified),1.56%
5,CSc1ccc(C2NC(=O)CCC2[N+](=O)[O-])cc1 (stereo unspecified),9.78%
6,Cc1c(C(=O)N2CCN(C(=O)c3ccco3)CC2)oc2c(Cl)cccc12,5.99%
7,Cc1ccc(C(=O)O/N=C/C2=C(Cl)c3ccccc3CC2)cc1,3.65%
8,O=C(O/N=C/C1=C(Cl)c2ccccc2CC1)c1ccc(F)cc1,-1%
9,CCC(C)NCCOc1cc(C)cc(C)c1C (stereo unspecified),10.5%
10,CCOC(=O)c1c(C)[nH]c(C)c1S(=O)(=O)N1c2ccccc2CC1C (stereo unspecified),-32.7%
11,CCOc1ccccc1N1C(=O)NC(=O)C(CCc2ccncc2)(CCc2ccncc2)C1=O,-6.46%
12,CCc1cccc(NC(=O)CSc2nc3c(c(=O)[nH]2)CCCC3)c1,8.6%
13,COC(=O)CSC1=NS(=O)(=O)c2ccccc21,-2.6%
14,CN1CCN(/N=C/c2cccc(Cl)c2Cl)CC1,0.18%
15,CN1CCN(/N=C/c2ccc(-c3ccccc3)cc2)CC1,1.69%
16,CCC(C)(C)NC(=O)C(c1ccc(OC)cc1)N(C(=O)CCC(=O)Nc1cc(C)on1)c1cccc(OC)c1 (stereo unspecified),1.27%
17,O=C(NNC(=O)c1nn(-c2ccc(F)cc2)ccc1=O)c1ccc(Cl)cc1,1.15%
18,CC1(CC(=O)N/N=C/c2cc(Br)c(O)cc2O)OCCO1,-8.89%
19,CC1(CC(=O)N/N=C/c2cc3c(cc2Br)OCO3)OCCO1,5.58%
20,CCN(C1CCCCC1)S(=O)(=O)c1c(C)n(C)c(=O)n(C)c1=O,-2.91%
21,CCn1cc(C(=O)O)c(=O)c2cc(F)c(N/N=C/c3ccccc3)cc21,-3.82%
22,Cc1cc(C)c(NC(=O)c2cn3c4c(c(N5CCN(C)CC5)c(F)cc4c2=O)OCC3C)c(C)c1 (stereo unspecified),1.68%
23,Cc1c(-n2cc(C(=O)O)c(=O)c3cc(F)c(N4CCCC4)c(F)c32)c(=O)n(-c2ccccc2)n1C,-2.73%

row,Compound,inhibition
1,CCOC(=O)C1CN(c2cc3c(cc2F)c(=O)c(C(=O)O)cn3CC)OC1C(=O)OCC (stereo unspecified),-4.02%
2,CCOC(=O)c1cnc2cc(F)c(F)cc2c1N1CCN(C)CC1,-5.38%
3,CCOc1ccc(NC(=O)c2ccc(NC(=O)c3cn4c5c(c(N6CCN(C)CC6)c(F)cc5c3=O)OCC4C)cc2)cc1 (stereo unspecified),-0.94%
4,O=C(Nc1cccc(F)c1)OC(CN1CCCCC1)C(F)(F)F (stereo unspecified),6.26%
5,CC1(C)Cc2c(cnn2-c2ccc(F)cc2)C(NC(=O)CN2CCCCC2=O)C1 (stereo unspecified),-4.07%
6,CCCNC(=S)N1CCN(C)CC1,-12.9%
7,CCOC(=O)c1ccc(Nc2nnc(C(C)(C)C)c(=O)[nH]2)cc1,-2.27%
8,Cc1ccc(C(=O)CSc2nnc(C(C)C)n2C)cc1C,-9.07%
9,O=C(c1ccc2nc(Cc3ccccc3F)oc2c1)N1CCCC1,-15.9%
10,C/C(=N\OC(=O)c1c(-c2ccccc2Cl)noc1C)c1nccs1,-7.14%
11,COCCn1c(N)c(N(Cc2ccccc2)C(=O)c2oc3ccccc3c2C)c(=O)[nH]c1=O,-2.04%
12,CCOc1ccccc1N1CCN(C(=S)NCc2ccco2)CC1,-6.16%
13,CC(=O)c1cnc2nc(C(F)(F)F)nn2c1C,-10.3%
14,CCCCCCn1c2c(c(=N)c3c1CCC3)CCC2,12%
15,CCCCCCCCn1c2c(c(=N)c3c1CCC3)CCCC2,-5.2%
16,CCCn1c2c(c(=N)c3c1CCC3)CCC2,-2.65%
17,CCCCn1c2c(c(=N)c3c1CCC3)CCC2,-3.76%
18,CC(NC(=O)CNC(=O)c1sc2ccccc2c1Cl)c1ccc(S(N)(=O)=O)cc1 (stereo unspecified),3.29%
19,CC1=CC(C)(C(Cl)Cl)C(C)=CC1=O (stereo unspecified),-0.04%
20,Cc1cc(C)c(NC(=O)CSc2nnc(CNC(=O)c3c(F)cccc3Cl)o2)c(C)c1,1.72%
21,CC(=O)C(C(C)=O)C1(O)C(=O)c2ccccc2C1=O,-7.03%
22,CC(=O)N(C)C1=C(O)c2ccccc2C(=O)C1=O,-5.54%
